Bioassay records as filed in PubChem BioAssay.
These entries were drawn from the full list.
aSyn 5UTR act: Activators via SNCA 5'UTR binding, MLPCN. 300,000 compounds, 7.1% hits. activity score, % (tested at 7.5 µM), hits read low. alpha-synuclein 5'UTR reporter, activators screen; in the data active = activity score below about -60%
The depositor's hits bear a star.

SMILES	aSyn 5UTR act
CCc1ccc(Nc2ncc3c(n2)CC(C)(C)CC3=O)cc1	-141.4*
Cc1ccc(C=Nc2ccccc2C(N)=O)o1	-154.1*
COc1ccc(NC(=S)NC(=O)C2CCCCC2)cc1	-86.4*
O=C(Nc1cccc([N+](=O)[O-])c1)c1ccc2c(c1)OCCO2	-124.0*
COc1cc2ccccc2cc1C(=O)Nc1ccccc1Cl	-138.7*
O=[N+]([O-])c1ccc2nc(-c3ccc(Cl)cc3)[nH]c2c1	-221.4*
CCN(C(=O)c1cc2c(=O)[nH]c3ccc(C)cc3c2s1)c1cccc(C)c1	-217.3*
O=C(c1cc(-c2ccccc2O)on1)N1CCCCCC1	-140.1*
C[C@@H](CO)NC(=O)c1ccc2c3n(nc2c1)-c1ccc(Cl)cc1CO3	-192.2*
Fc1ccc2nc(Nc3nc4cc5c(cc4s3)OCO5)sc2c1	-232.3*
CC1CCCN(c2nc3ccsc3c(=O)s2)C1 (configuration not stated)	-148.2*
O=C(Nc1cccc(NC(=O)c2cc([N+](=O)[O-])ccc2Cl)n1)c1cc([N+](=O)[O-])ccc1Cl	48.4
N=C1N(/N=C/c2ccccc2)C(=Nc2ccccc2)C(=S)N1c1ccccc1	-185.8*
CCOC(=O)N1CCN(C(=O)CSCC(=O)Nc2nc(-c3ccc(-c4ccccc4)cc3)cs2)CC1	-125.7*
CCOc1ccc(N=C(/C(C(=O)C(=O)N2CCOCC2)=C(\O)c2ccccc2)c2ccccc2)cc1	-151.2*
Cc1c(C(=O)OC2CCC(C)CC2)[nH]c2c1C(=O)CCC2 (configuration not stated)	-78.8*
CCOC(=O)Cn1cnc(-c2ccc([N+](=O)[O-])cc2)c1	-76.6*
CCOc1ccc2nc(NC(=O)Cc3cccs3)sc2c1	-136.9*
CSc1ccccc1OCc1cc(C(=O)NC(C)c2cnn(C)c2)no1 (configuration not stated)	-61.7*
Cc1ccc(-c2cn(-c3ccccc3)c(SCC(N)=O)n2)cc1C	-67.0*
COC(=O)Cc1c(C)c2ccc(OC3CCCCC3=O)c(C)c2oc1=O (configuration not stated)	-65.1*
O=c1cc(-c2cccs2)oc2ccc(Cl)cc12	-177.6*
CCOc1cc(/C=N\Nc2nc(Nc3ccccc3)nc(N3CCOCC3)n2)ccc1OC(=O)c1ccco1	-90.9*
O=C(Nc1ncccc1Cl)C1COc2ccccc2O1 (configuration not stated)	-106.9*
O=C(c1ccccc1)N1C(=O)C(c2ccccc2)Oc2ccccc21 (configuration not stated)	81.7
SMILES	aSyn 5UTR act
Cc1cccc(NC(=O)c2cccs2)n1	-116.4*
COc1ccc(NC(=O)Nc2cccc(Cl)c2Cl)c(OC)n1	-71.9*
FC(F)Sc1ccc(Nc2ncnc3nc[nH]c23)cc1	-73.3*
Cc1cccc(NC(=O)CSc2nccn2Cc2ccco2)c1C	-80.5*
O=C(Nc1ccc(F)c(Cl)c1)c1ccc2c(=O)n3c(nc2c1)CCCCC3	-165.9*
COc1ccc(NC(=O)/C=C/c2ccc3c(c2)OCO3)cc1	-90.6*
CCSc1nnc(-c2ccccc2N)c(=O)[nH]1	-67.5*
CC(=NC1CC1)C1=C(O)c2ccccc2C1=O	-177.0*
O=C(Nc1ccc(CN2CCCCC2)cc1)c1cccc(Br)c1	-71.9*
Cc1nc2c(-c3ccc(Cl)cc3)cnn2c2c1CCC2	-122.5*
O=C(Nc1nncs1)c1ccc2c(c1)OCO2	-83.2*
COc1ccc(O)c(C(=O)CC(=O)c2ccc(F)cc2)c1	73.3
C=CCN1C(=O)c2cccc3c(N4CCCCC4)ccc(c23)C1=O	-65.8*
Cc1cc(C)n(-c2nc(NCCN(C)C)c3c4c(sc3n2)CCCC4)n1	115.9
Oc1ccc(CN2CCC(Cc3ccccc3)CC2)c2cccnc12	105.0
CC(C)Sc1nc(NCc2ccco2)c2c3c(sc2n1)COC(C)(C)C3	-84.9*
Cc1[nH]c2ccccc2c(=O)c1C(=O)/C=C/c1ccccc1	-280.5*
C=CCn1c(N)c(C(=O)Nc2ccccc2)c2nc3ccccc3nc21	59.5
COc1ccc(OCc2cc(C(=O)NC(C)c3csc(C)n3)no2)c(Cl)c1 (configuration not stated)	-119.2*
CCOc1ccc(C(=O)c2cc([N+](=O)[O-])ccc2N2CCOCC2)cc1	79.1
Cc1nnc(Oc2ccccc2F)c2ccccc12	-93.9*
CC(=O)Nc1nc(-c2ccc3ccccc3c2)cs1	-143.1*
Cc1cc(Cl)ccc1OCC(=O)Nc1ccccc1CO	-80.9*
C/C(CC(=O)Nc1ccc2c(c1)OCCO2)=N\NC(=O)C(=O)Nc1ccccc1C	-73.7*
Cc1ccc(CNC(=O)NC2CCCCC2)cc1	-92.2*
SMILES	aSyn 5UTR act
O=C(O)CCCN1C(=O)/C(=C\C(Cl)=C\c2ccccc2)SC1=S	-224.7*
c1ccc2nc3c(nc2c1)OCC1CCCCN31 (configuration not stated)	-91.0*
O=C(Nc1ccc(F)cc1F)c1csc(-c2ccccc2)n1	-95.3*
CC(=O)Nc1cccc(C(=O)OCC(=O)c2ccccc2Cl)c1	-99.2*
Cc1ccc(OCc2nc(-c3ccccc3)no2)c(C)c1	-211.7*
COc1ccc(NC(=O)C(=O)NCC2CCCN2S(=O)(=O)c2ccc(C)cc2)cc1 (configuration not stated)	90.6
O=C(Nc1ccc(F)cc1)c1cc2cc(Cl)ccc2[nH]1	-61.9*
CCOc1ccc(NC(=O)c2cc(OC)nc3ccccc23)cc1	83.0
Cc1cc(C)c2c(N)c(C(=O)N/N=C/c3ccccc3)sc2n1	-107.8*
Cc1nc2ccc(NC(=O)c3ccc([N+](=O)[O-])cc3)cc2[nH]1	-106.0*
CCN(CC)S(=O)(=O)c1cc(C(=O)Oc2cccc(-c3cnc4ccccc4n3)c2)ccc1OC	-171.0*
O=C1C(C=Nc2ccccc2O)=C(O)c2ccccc21	-185.8*
Cc1ccc(-n2ncc3c(SCC(N)=O)ncnc32)cc1C	-118.5*
CC(C)CNC(=O)COC(=O)c1c2c(nc3ccccc13)/C(=C/c1cccs1)CC2	-110.2*
N/C(=N\OC(=O)c1ccc(F)cc1)c1cccc([N+](=O)[O-])c1	-109.7*
COc1cccc(/C=N/NC(=O)c2c(-c3ccccc3)noc2C)c1O	58.2
Cc1ccccc1-n1nc(C)c2c(C(=O)NN)cc(-c3ccncc3)nc21	56.5
CN(Cc1cccnc1)C(=O)c1cc(COc2ccc3c(c2)CCCC3)on1	-127.4*
O=C(Nc1nccs1)c1cccc(NC(=O)C(F)(F)F)c1	-85.7*
Nc1nc(N2CCN(C(=O)c3ccco3)CC2)nc2ccccc12	-102.0*
CC(C)(C)c1ccc(C(=O)Nc2ccc(CC(=O)O)cc2)o1	110.7
COC(=O)c1c(-c2cccnc2)csc1NC(=O)c1cc(C)on1	-231.2*
O=C(NCCc1ccc2c(c1)OCCO2)c1ccccc1F	-110.4*
COC(=O)c1c(C)[nH]c(C(=O)/C=C/c2ccccc2Cl)c1C	-301.8*
CCOc1cc(/C=C2/NC(=O)N(CC(=O)OC)C2=O)ccc1O	-66.0*
SMILES	aSyn 5UTR act
CC(=O)N1N=C(c2ccc(C)cc2)OC1c1ccc(Br)cc1 (configuration not stated)	-174.4*
O=C(CCN1C(=O)/C(=C\C=C\c2ccccc2)SC1=S)Nc1ccc(C(=O)O)cc1	-68.5*
CCOC(=O)/C(=C\c1cccnc1)C(=O)c1cc(C(C)=O)c(Nc2ccccc2)s1	82.9
Cc1cccc(NC(=O)Nc2ccc(Cl)cc2)n1	-99.1*
COC(=O)c1sc(NC(=O)/C=C/c2ccc(C)o2)nc1C	-65.4*
CCN1C(=O)N/C(=C/c2cc(C)n(Cc3ccccc3)c2C)C1=O	-63.1*
NS(=O)(=O)c1ccc(N/N=C/c2cn(-c3ccccc3)nc2-c2cccs2)cc1	-91.5*
Cc1ccc(NC(=O)c2noc3c2CCc2ccccc2-3)cc1	-205.2*
